According to article doi:10.1101/2025.02.07.636106:

Target: Sodium/potassium-transporting ATPase subunit beta-3 (UniProt P54709)
Assay: cross-link between two proteins; co-fractionation; cross-linking mass spectrometry

**Q.** For “Sodium/potassium-transporting ATPase subunit alpha-1, P05023”, which “listed as a hit” value is on record?
**A.** yes
